According to PubChem BioAssay AID1159580 (chemical genetic matrix, 2015):
Several values for one entry are separate records, joined by “and”; a condition that tells them apart may be missing. Equal entries are not always repeated. The whole screen tested about 5,500 compounds, of which about 2,000 (36%) were called active. Another 18% or so got no clear call; they are omitted. No stated cut-off is given here; in the data, active means normalized growth mostly below about 0.91 (no sharp cut-off); inconclusive means no clear call, values can overlap the other calls; inactive means mostly above about 0.92. This is one part of the list.

Experiment: chemical genetic growth profiling, strain panel (AID 1159580);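 further: tested at 20 µM; growth read once vehicle control cultures reached saturation at 30 °C; 1 = growth at the plate median or of vehicle wells; lower values mean less growth of the strain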
Conditions: S. cerevisiae deletion strains, growth OD

Measured: normalized growth

C[C@]12CCC(=O)C=C1C=CC1C2CC[C@@]2(C)C1CC[C@@]2(O)CCC(=O)O (stereo partly specified)
inactive: locus YAL013W, strain DEP1, active compounds read low 1 | locus YAL021C, strain ccr4, active compounds read low 1.02 | locus YAL026C, strain drs2, active compounds read low 1.01 | locus YAL030W, strain snc1, active compounds read low 1.02 | locus YBL061C, strain skt5, active compounds read low 1.03 | locus YBR009C, strain hhf1, active compounds read low 0.997 | locus YBR021W, strain FUR4, active compounds read low 0.985 | locus YBR023C, strain chs3, active compounds read low 1.02 | locus YBR171W, strain sec66, active compounds read low 1.03 | locus YBR229C, strain ROT2, active compounds read low 0.991 | locus YBR231C, strain swc5, active compounds read low 1.01 | locus YBR279W, strain paf1, active compounds read low 1.03 | locus YCL011C, strain gbp2, active compounds read low 1.03 | locus YCL016C, strain dcc1, active compounds read low 1.01 | locus YCL029C, strain bik1, active compounds read low 0.963 | locus YCL069W, strain vba3, active compounds read low 1.04 | locus YCR088W, strain abp1, active compounds read low 1.03 | locus YDL005C, strain med2, active compounds read low 1.03 | locus YDL035C, strain GPR1, active compounds read low 1.02 | locus YDL040C, strain nat1, active compounds read low 1.04 | locus YDL074C, strain BRE1, active compounds read low 0.969 | locus YDL101C, strain DUN1, active compounds read low 0.982 | locus YDL134C, strain PPH21, active compounds read low 0.99 | locus YDL185W, strain tfp1, active compounds read low 0.982 | locus YDL192W, strain arf1, active compounds read low 0.997 | locus YDR001C, strain nth1, active compounds read low 1.01 | locus YDR069C, strain doa4, active compounds read low 1.01 | locus YDR101C, strain arx1, active compounds read low 0.98 | locus YDR137W, strain rgp1, active compounds read low 0.986 | locus YDR150W, strain NUM1, active compounds read low 1 | locus YDR159W, strain sac3, active compounds read low 0.982 | locus YDR162C, strain NBP2, active compounds read low 1 | locus YDR195W, strain ref2 1.02 | locus YDR297W, strain sur2, active compounds read low 1.02 | locus YDR318W, strain mcm21, active compounds read low 0.986 | locus YDR334W, strain swr1, active compounds read low 1.04 | locus YDR335W, strain msn5, active compounds read low 1.03 | locus YDR388W, active compounds read low 0.988 | locus YDR392W, strain spt3, active compounds read low 0.978 | locus YDR502C, strain sam2, active compounds read low 0.989 | locus YEL003W, strain gim4, active compounds read low 1.02 | locus YEL037C, strain rad23, active compounds read low 1.04 | locus YEL061C, strain CIN8 (second series), active compounds read low 1.02 | locus YEL061C, strain CIN8, active compounds read low 0.999 | locus YER015W, strain faa2, active compounds read low 1.04 | locus YER016W, strain bim1, active compounds read low 1 | locus YER110C, active compounds read low 0.986 | locus YER111C, strain swi4, active compounds read low 1.03 | locus YER155C, strain BEM2 (second series), active compounds read low 1.02 | locus YER155C, strain BEM2, active compounds read low 0.986 | locus YER167W, strain BCK2, active compounds read low 1.01 | locus YFR010W, strain ubp6, active compounds read low 1.04 | locus YGL078C, strain dbp3, active compounds read low 0.983 | locus YGL086W, strain mad1, active compounds read low 1 | locus YGL167C, strain pmr1, active compounds read low 1.02 | locus YGL173C, strain kem1, active compounds read low 1.01 | locus YGL227W, strain vid30, active compounds read low 1.01 | locus YGL240W, strain doc1, active compounds read low 0.968 | locus YGL248W, strain PDE1, active compounds read low 0.994 | locus YGL253W, strain hxk2, active compounds read low 1.03 | locus YGR078C, strain PAC10, active compounds read low 0.987 | locus YGR135W, strain pre9, active compounds read low 0.988 | locus YGR229C, strain SMI1, active compounds read low 1.03 | locus YGR252W, strain gcn5, active compounds read low 1.07 | locus YHR013C, strain ard1, active compounds read low 1.02 | locus YHR027C, strain rpn1, active compounds read low 1.02 | locus YHR030C, strain SLT2, active compounds read low 0.996 and 1.06 | locus YHR079C, strain IRE1 (second series), active compounds read low 0.991 | locus YHR079C, strain IRE1, active compounds read low 1.08 | locus YHR094C, strain hxt1, active compounds read low 0.993 | locus YHR129C, strain ARP1, active compounds read low 0.986 | locus YHR142W, strain chs7, active compounds read low 1.05 | locus YHR200W, strain rpn10, active compounds read low 0.984 | locus YIL066C, strain RNR3, active compounds read low 0.982 | locus YIL073C, strain SPO22, active compounds read low 0.975 | locus YIL125W, strain kgd1, active compounds read low 1.01 | locus YIR030C, strain dcg1, active compounds read low 0.991 | locus YJL092W, strain hpr5, active compounds read low 1.03 | locus YJL095W, strain BCK1 (second series), active compounds read low 1.03 | locus YJL095W, strain BCK1, active compounds read low 0.956 and 1.05 | locus YJL115W, strain asf1, active compounds read low 1.03 | locus YJL129C, strain trk1, active compounds read low 1.06 | locus YJL134W, strain LCB3, active compounds read low 0.997 | locus YJL154C, strain vps35, active compounds read low 1.01 | locus YJL164C, strain tpk1, active compounds read low 1.01 | locus YJL166W, strain qcr8, active compounds read low 0.996 | locus YJL168C, strain set2, active compounds read low 0.987 | locus YJL187C, strain SWE1 (second series), active compounds read low 0.971 | locus YJL187C, strain SWE1, active compounds read low 1.03 | locus YJR043C, strain POL32, active compounds read low 0.974 | locus YJR066W, strain TOR1, active compounds read low 0.976
